Experimental data: PubChem BioAssay (NCATS)
Results filed as inconclusive are left out. Activity calls are given as the source filed them. Calls follow the shape of the dose curve; as a rule, active = well fitted inhibition curve with a large enough effect; inconclusive = small, poorly fitted or top-dose-only effect; inactive = flat fitted curve, though single readings scatter.

Key:
Assay in all cases: qHTS profiling for inhibitors of Plasmodium falciparum proliferation (AID 504749); also: nearly all actives have a fitted effect of over 60% in size
Settings in all cases: P. falciparum in erythrocytes, SYBR Green DNA, 72 h; series mostly up to 28.7 µM
CP266 = system: CP266
How it was run: (§1)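 P. falciparum-infected erythrocytes (0.3% parasitemia, 2.5% hematocrit final) were exposed to compounds for 72 h at 37 C in 5% CO2, then lysed with SYBR Green buffer overnight at room temperature; parasite DNA fluorescence was normalized to artemisinin and DMSO controls.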

CP268 = system: CP268
How it was run: as §1

CP269 = system: CP269
How it was run: as §1

CP286 = system: CP286
How it was run: as §1

CP291 = system: CP291
How it was run: as §1

CP297 = system: CP297
How it was run: as §1

CP305 = system: CP305
How it was run: as §1

CP315 = system: CP315
How it was run: as §1

CP325 = system: CP325
How it was run: as §1

CP329 = system: CP329
How it was run: as §1

CP335 = system: CP335
How it was run: as §1

DIV14 = system: DIV14
How it was run: as §1

DIV17 = system: DIV17
How it was run: as §1

DIV30 = system: DIV30
How it was run: as §1

Dd2 = system: Dd2
How it was run: as §1

ECU = system: ECU
How it was run: as §1

FAB9 = system: FAB9
How it was run: as §1

GB4 = system: GB4
How it was run: as §1

HB3 = system: HB3
How it was run: as §1

ICS = system: ICS
How it was run: as §1

JCK = system: JCK
How it was run: as §1

P93_24 = system: P93_24
How it was run: as §1

PAD = system: PAD
How it was run: as §1

PC15 = system: PC15
How it was run: as §1

PC26 = system: PC26
How it was run: as §1

PC49 = system: PC49
How it was run: as §1

SC27B = system: SC27B
How it was run: as §1

TAB109 = system: TAB109
How it was run: as §1

TAB113 = system: TAB113
How it was run: as §1

TAB165 = system: TAB165
How it was run: as §1

Measured: Potency

NC(Cc1ccc(Oc2cc(I)c(O)c(I)c2)c(I)c1)C(=O)O (stereo not given)
inactive: CP266 | CP268 | CP269 | CP286 | CP291 | CP297 | CP305 | CP315 | CP325 | CP329 | CP335 | DIV14 | DIV17 | DIV30 | Dd2 | ECU | FAB9 | GB4 | HB3 | ICS | JCK | P93_24 | PAD | PC15 | PC26 | PC49 | SC27B | TAB109 | TAB113 | TAB165
